Screening data from PubChem BioAssay.
The list is not random: actives were taken first. Their share in the collection is about 5.4%.
SMARCA2 act: increases SMARCA2 function in MMTV reporter cells; 370,000 compounds, 1% hits; activation, % at 9.1 µM; AID 652017; MG213 cells, MMTV-luciferase reporter, dexamethasone, overnight; in the data active means activation above about 7.8%;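 further: 0% = vehicle wells and 100% = reference activator wells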
MIN6 prolif: induces beta-cell replication in MIN6 cells; proliferation, % at 10 µM; MIN6 cells proliferation, ATPlite luminescence, 48 h; cells starved in 0.2% serum; 100% = growth in 10% serum; 330,000 compounds, 0.29% hits;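 active means compounds whose signal lies at least 3.5 SD above the mean of all wells on their plate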;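 further: 0% = DMSO-treated cells in low-serum medium and 100% = 10% serum control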
M18AAP inhibitor: blocks P. falciparum M18 aspartyl aminopeptidase. recombinant PfM18AAP, H-Glu-NHMec fluorogenic cleavage. inhibition, % at 7.35 µM. AID 1822. 290,000 compounds, 1.2% hits;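 active means inhibition above the campaign mean inhibition over all tested compounds plus 3 SD, cut at about 28% in these data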;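 further: 0% = plate median of test compound wells and 100% = 2 mM ZnCl2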
Exocytosis inh: blocks lytic granule exocytosis; inhibition, % at 10 µM; 360,000 compounds, 0.66% hits; TALL-104 LAMP-1 surface exposure, flow cytometry; cells stimulated with thapsigargin and PMA;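 active means inhibition above about 55%, limit read from the data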
JMJD2C inh: human JMJD2C demethylase inhibition; GST-JMJD2C(1-420) H3K9me3 demethylation, DELFIA europium; inhibition, % at 2.35 µM; 330,000 compounds, 0.069% hits; AID 2099;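 active means more than half of a compound's replicate wells show inhibition beyond 50%, single wells judged on their own value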;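 further: signal counts dimethyl H3K9 product captured on neutravidin plate; 0% = median of DMSO wells and 100% = 0.3 times that DMSO median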
Target sequence (Q9H3R0 1-420 limits assumed): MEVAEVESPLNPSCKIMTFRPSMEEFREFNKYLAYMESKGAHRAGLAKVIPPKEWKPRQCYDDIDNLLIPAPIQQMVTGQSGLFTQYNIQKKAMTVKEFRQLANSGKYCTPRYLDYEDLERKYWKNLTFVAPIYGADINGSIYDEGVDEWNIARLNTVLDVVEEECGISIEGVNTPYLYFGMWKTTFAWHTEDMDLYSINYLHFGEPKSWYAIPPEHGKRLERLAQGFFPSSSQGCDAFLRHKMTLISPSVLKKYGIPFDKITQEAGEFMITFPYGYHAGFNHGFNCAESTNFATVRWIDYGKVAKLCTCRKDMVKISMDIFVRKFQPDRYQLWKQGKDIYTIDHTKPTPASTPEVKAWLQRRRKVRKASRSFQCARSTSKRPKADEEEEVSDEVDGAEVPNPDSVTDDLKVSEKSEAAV
ALR inh: inhibitors of human sulfhydryl oxidase ALR. inhibition, % (test concentration not listed). purified ALR, DTT oxidation, H2O2 HRP-luminol luminescence. P55789. 290,000 compounds, 3.8% hits;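 active means mean replicate inhibition above about 79%, with every replicate also reaching it, limit read from the data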
Target sequence (P55789 whole entry, looked up): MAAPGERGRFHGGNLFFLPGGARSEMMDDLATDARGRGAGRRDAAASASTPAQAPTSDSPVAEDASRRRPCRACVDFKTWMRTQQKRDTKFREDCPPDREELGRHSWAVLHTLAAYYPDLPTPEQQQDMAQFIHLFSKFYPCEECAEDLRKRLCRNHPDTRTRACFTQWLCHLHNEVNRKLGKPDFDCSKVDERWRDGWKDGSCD
Active calls of the source: *; i = inactive; x = no result shown; ! = not confirmed by another sample.

SMILES | SMARCA2 act | MIN6 prolif | M18AAP inhibitor | Exocytosis inh | JMJD2C inh | ALR inh
CCc1nnc(NC(=O)CSc2nc3[nH]ncc3c(=O)[nH]2)s1 | -1 | -4 | 31* | 23 | -20 | -6
Cc1ccc(C)c(/C=N/Nc2nc3ccccc3c(=O)n2O)c1 | 1 | -1 | 31* | -9 | -5 | 6
CC(=O)c1ccc(N2CCN(c3ccccc3O)CC2)c([N+](=O)[O-])c1 | -3 | 0 | 23 | 37 | 20 | 99*
Cc1ccc(-c2nnc3n2N=C(c2ccc(-c4ccccc4)cc2)CS3)cc1 | -4 | x | x | x | x | x
CN(C)c1ccc(NC(=O)c2cc3c(=O)n4ccccc4nc3n2C)cc1 | -2 | 0 | -6 | -2 | 5 | 82*
Cc1cccc(NC(=O)c2onc3c2CCCC3)c1C | 4 | -5 | 5 | -5 | -7 | -13
O=C(O)CCCCCn1c(SCC(=O)c2ccc(O)c(O)c2)nc2ccsc2c1=O | -2 | -1 | 47* | -2 | 1 | 99*
CCOC(=O)c1cc2nc(-c3ccccc3)cc(C)n2n1 | 2 | 1 | -8 | -7 | 3 | -4
CCN(CC)c1ccc(NC(=O)CN2C(=O)CSc3ncccc32)c(C)c1 | -2 | -7 | 2 | 10 | -9 | 97*
Cc1cc(C(F)(F)F)cc(NNC(=O)NC(=O)c2ccccc2Cl)n1 | -3 | -2 | 31* | -1 | 14 | -4
C=CCN1C(=O)[C@@H](CC(=O)NCCc2ccccc2OC)[C@]2(C(=O)OCC)CCCCC/C=C/12 | -4 | x | x | x | x | x
CCOC(=O)CSc1nc2sc3c(c2c(=O)n1-c1ccccc1)CCN(C(C)C)C3 | 2 | -2 | -3 | 3 | -7 | 100*
CCOC(=O)[C@@]12CN(C(=O)OC(C)(C)C)CC=C1N(Cc1ccc(OC)cc1)C(=O)[C@H]2CC(=O)N1CCC(c2ccccc2)CC1 | -4 | x | x | x | x | x
Cc1cc(N)n(-c2nc3ccccc3s2)n1 | 4 | -4 | -5 | 0 | 2 | 99*
CCS(=O)(=O)NCC(c1ccco1)N1CCN(c2ccccc2)CC1 (configuration not stated) | 3 | -1 | 4 | -1 | 1 | 93*
CN(c1ccccc1)c1nc(N)c([N+](=O)[O-])c(Nc2ccccc2F)n1 | 3 | -4 | 5 | 76* | 1 | -16
COc1cccc(-c2sc3cc(OC)c(OC)cc3c2-c2ccc(OCCN3CCCCC3)cc2)c1 | x | x | x | 62* | x | x
COc1cccc(C(=O)O/N=C(\N)c2ccc(C)cc2)c1 | 2 | -5 | -9 | 18 | 4 | 42
Cc1cc(N2CCN(C(=O)OC(C)(C)C)C[C@H]2C)ccc1N1CC[C@@H](O)C1 | 1 | x | x | x | x | x
Cc1ccc(OCC(=O)NNc2c3ccccc3nc3ccccc23)cc1 | -5 | -5 | -5 | 3 | -5 | 96*
c1ccc(N2CCN(c3ncccn3)CC2)cc1 | 0 | -1 | -3 | 5 | -3 | 98*
O=c1c(Cl)c(Nc2cccc(Cl)c2)cnn1-c1nc2ccccc2s1 | -2 | 0 | -6 | -2 | -7 | -23
O=C(/C=C/c1ccc(Br)cc1)c1ccco1 | 2 | -6 | 29* | 13 | 2 | -2
N/C(=N\O)c1ccccc1N1CCCCC1 | -3 | 1 | -10 | 0 | 1 | 90*
COc1ccccc1NC(=O)c1c(NC(=O)CCC(=O)O)sc2c1CCCCC2 | -3 | 5 | 20 | -1 | -4 | 98*
SMILES | SMARCA2 act | MIN6 prolif | M18AAP inhibitor | Exocytosis inh | JMJD2C inh | ALR inh
O=C(OCCN1CCOCC1)c1ccccc1Cl | -2 | -5 | x | 4 | 6 | 11
CC1(C)CC(=O)C(C=NCCc2ccc(O)cc2)=C(O)C1 | -1 | -2 | 1 | -1 | -1 | 96*
COc1ccc(NC2CCCN(C(=O)Cn3ccc(C)n3)C2)cc1OC (configuration not stated) | -1 | 1 | 18 | -2 | 4 | 99*
CCOC(=O)[C@]12CCCC=C1N(Cc1ccc(OC)cc1)C(=O)[C@@H]2CC(=O)NCc1ccc(OC)c(OC)c1 | 1 | x | x | x | x | x
Cc1nc(Sc2nnnn2C)c2c3c(sc2n1)CCC3 | 1 | -4 | -8 | -1 | -6 | 94*
Cc1cc([N+](=O)[O-])ccc1N1C(=O)c2ccc(C(=O)Nc3ccccc3C(=O)O)cc2C1=O | -3 | -1 | 2 | -1 | -3 | 98*
CCOC(=O)C(=NCCCN(C)C)NNc1ccc(Br)cc1 | -1 | 0 | 9 | -1 | 0 | 99*
COc1ccc(-n2c(C)cc(/C=N/Nc3nnc(C)n3N)c2C)cc1 | -8 | 0 | 48* | 0 | 68* | -1
O=S1(=O)c2ccc(N3CC[C@H](O)C3)cc2O[C@@H]2CCN1C2 | -1 | x | x | x | x | x
O=C(NC(c1ccc(F)cc1)c1ccc2ccccc2n1)C1CCN(CCOc2ccc(F)cc2)CC1 (configuration not stated) | -5 | x | x | 23 | x | x
O=C(CCS(=O)(=O)c1cc2c(cc1Cl)NC(=O)CO2)NCCc1ccccc1 | 0 | -4 | 1 | -5 | 2 | -1
CC(NC(=O)c1ccco1)C(c1cccs1)N1CCN(c2ccc(F)cc2)CC1 (configuration not stated) | -4 | -4 | -1 | -3 | 10 | 99*
C=CCn1c(-c2ccc(Cl)cc2)c[nH]c1=S | -8 | 1 | -6 | 1 | -3 | 97*
COc1ccc(C2CC(=O)C(c3ccccc3C)=CN2Cc2ccccc2)cc1 (configuration not stated) | -5 | x | x | x | x | x
COCCNc1nc(-c2ccc(OC)cc2)c(-c2ccc(OC)cc2)s1 | -3 | -5 | -5 | -2 | -2 | 94*
COC(=O)C/C=C/[C@H](C)[C@@H](NC(=O)C(F)(F)F)c1ccccc1Br | -4 | x | x | x | x | x
CCOC(=O)N1CCN(C(=O)C[C@H]2C[C@@]3(C(=O)OC)C(=C[C@H](C(C)(C)C)O[C@@H]3C)N(Cc3ccccc3)C2=O)CC1 | 1 | x | x | x | x | x
Cc1cc(=O)oc2c(N)c(O)ccc12 | 0 | -1 | 24 | 1 | 14 | 97*
Cc1cc2c(c(=O)o1)[C@@]1(C(=O)N(C)c3ccccc31)C1=C(CC3(CCCCC3)OC1=O)O2 | -5 | x | x | x | x | x
COc1ccc(N2CCN(C(CNS(C)(=O)=O)c3ccco3)CC2)cc1 (configuration not stated) | -1 | 2 | -7 | 0 | 10 | 92*
CCNc1ccc(N=Nc2c(C)n(C)n(-c3ccccc3)c2=O)cc1 | -7 | -2 | 8 | -5 | 0 | 99*
Cc1cccn2c(=O)c3cc(C(=O)NCC4CCCO4)c(=N)n(CCc4ccccc4)c3nc12 (configuration not stated) | -1 | 11 | 8 | 13 | 14 | x
Fc1ccc2nc(-c3ccc(CN4CCC5(CC4)CNc4ccccc45)cc3)c(-c3ccccc3)nc2c1 | -2 | x | x | x | x | x
COc1ccc(NC(=O)C2(C)CCN2C(=O)CC2CCCC2)cc1OC (configuration not stated) | -4 | x | x | -1 | x | x
C=CCN1C(=O)[C@@H](CC(=O)N2CCN(C(=O)OCC)CC2)[C@]2(C(=O)OC)CCCCC=C12 | -3 | x | x | x | x | x
SMILES | SMARCA2 act | MIN6 prolif | M18AAP inhibitor | Exocytosis inh | JMJD2C inh | ALR inh
Cc1ccc(N/N=C(\C#N)C(N)=S)c(C)c1 | -3 | x | -3 | -8 | 0 | x
Nc1cccc(-c2cnc3ccccc3n2)c1 | 6 | -3 | -5 | -13 | -27 | 99*
CSCCC(C(=O)Nc1c(C)cccc1C)n1c(-c2cnc(C)cn2)nc2ccccc21 (configuration not stated) | -1 | x | x | 13 | x | x
COc1cccc(C(=O)n2ccc3ccc(-c4ccc5ccn(C(=O)c6cccc(OC)c6)c5c4)cc32)c1 | -2 | x | x | x | x | x
COc1ccc(/C=N/NC(=O)c2nc(-c3ccccc3)n(-c3ccccc3)n2)cc1OC | -1 | 0 | 5 | -1 | 10 | 1
Cc1noc(C)c1S(=O)(=O)N(C)C[C@@H]1OCc2cn(nn2)CCCC(=O)N([C@H](C)CO)C[C@H]1C | -4 | x | x | x | x | x
CCC(C)Sc1cccc(-c2nc3cc(C)ccn3c2NC2CCCCC2)c1 (configuration not stated) | -1 | -6 | x | 57*! | x | x
